Source: PMC4336329 (PLoS ONE, 2015)
In all, about 310,000 compounds went through this assay and about 14,000 (4.5%) showed an effect of 50% or more. The effect is printed as a negative number. For the sample, strong results were picked, then their nearest neighbours and some compounds at random.

target: human ether-à-go-go-related gene (hERG) potassium channel (human, UniProt Q12809); assay: primary screen, population patch clamp on CHO cells stably expressing hERG; higher = less effect of the substance
Sequence (Q12809 whole entry, looked up): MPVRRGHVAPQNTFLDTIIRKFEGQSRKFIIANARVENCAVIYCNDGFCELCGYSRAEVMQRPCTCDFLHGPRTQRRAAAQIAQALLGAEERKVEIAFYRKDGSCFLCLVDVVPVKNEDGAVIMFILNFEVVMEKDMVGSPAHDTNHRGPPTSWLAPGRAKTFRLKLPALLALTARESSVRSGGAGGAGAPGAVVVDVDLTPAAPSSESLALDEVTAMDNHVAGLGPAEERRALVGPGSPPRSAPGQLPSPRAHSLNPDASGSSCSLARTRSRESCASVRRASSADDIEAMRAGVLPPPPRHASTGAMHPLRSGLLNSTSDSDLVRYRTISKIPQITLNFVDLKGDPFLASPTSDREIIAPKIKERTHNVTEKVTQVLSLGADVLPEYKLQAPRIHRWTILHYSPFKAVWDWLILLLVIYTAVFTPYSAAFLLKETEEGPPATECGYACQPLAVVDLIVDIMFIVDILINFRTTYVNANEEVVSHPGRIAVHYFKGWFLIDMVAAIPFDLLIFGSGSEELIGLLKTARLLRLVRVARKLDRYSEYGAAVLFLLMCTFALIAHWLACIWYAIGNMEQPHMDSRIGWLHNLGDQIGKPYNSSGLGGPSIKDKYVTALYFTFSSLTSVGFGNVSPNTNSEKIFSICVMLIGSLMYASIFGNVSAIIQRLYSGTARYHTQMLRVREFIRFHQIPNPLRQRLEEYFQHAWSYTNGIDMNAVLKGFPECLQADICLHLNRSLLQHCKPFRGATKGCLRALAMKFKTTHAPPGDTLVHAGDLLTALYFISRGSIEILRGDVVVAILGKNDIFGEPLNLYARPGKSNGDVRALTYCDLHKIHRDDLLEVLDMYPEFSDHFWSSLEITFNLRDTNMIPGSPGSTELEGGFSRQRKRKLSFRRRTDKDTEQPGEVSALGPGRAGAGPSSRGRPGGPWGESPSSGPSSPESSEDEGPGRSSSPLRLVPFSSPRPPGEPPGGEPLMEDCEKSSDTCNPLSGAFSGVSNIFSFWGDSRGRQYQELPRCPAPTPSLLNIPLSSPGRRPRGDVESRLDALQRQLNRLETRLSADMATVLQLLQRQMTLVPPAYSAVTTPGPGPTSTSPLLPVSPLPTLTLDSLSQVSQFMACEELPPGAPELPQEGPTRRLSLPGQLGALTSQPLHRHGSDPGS
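Note: peak tail current of the secondary pulse compared with the same well before compound.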

| Structure (SMILES) | hERG current change (%, negative = inhibition) at 10uM [%] |
| --- | --- |
| CC(=O)c1ccc(N2CCN(S(=O)(=O)c3ccc(-c4cc(C)no4)s3)CC2)cc1 | -1.08 |
| Cc1ccc(SCc2nc3ncccn3c2Br)cc1 | -68 |
| CC1CCCN(C(=O)COC(=O)CNC(=O)c2ccc(Br)cc2)C1 (centres unmarked) | -8.3 |
| CCCc1cc(=O)[nH]c(SCC(=O)Nc2c(C)cccc2C)n1 | 6.31 |
| O=C(Oc1coc(CSc2ncccn2)cc1=O)c1cccc([N+](=O)[O-])c1 | -81.3 |
| COc1ccc(NC(=O)c2cc(-c3ccc(C)o3)nc3ccccc23)c(OC)c1 | 14.9 |
| CCOC(=O)C1(CCOC)CCN(Cc2ccc(C(=O)OC)cc2)CC1 | -27.2 |
| Cc1nc2c3cc(F)ccc3n(CCN3CCCCC3)c2s1.Cl | -69.9 |
| Cc1ccc(S(=O)(=O)N(CC(=O)NCc2ccncc2)Cc2ccc(F)cc2)cc1 | -79.2 |
| CCc1nnc(NC(=O)c2sc3nc4cc(C)ccc4cc3c2N)s1 | 13 |
| COc1ccc(N2CCN(C(C)C(=O)Nc3nnc(C)s3)CC2)cc1.Cl (centres unmarked) | -1.41 |
| Cc1nc(-n2nnc3ccccc32)c2c3c(sc2n1)CCCC3 | -50.1 |
| CC(C)c1ccc(S(=O)(=O)N2CCN(C(=O)C3CCCC3)CC2)cc1 | 2.78 |
| COc1ccc(-c2cc3ccccc3n2CC(O)CN2CCC(C)CC2)cc1.O=C(O)C(=O)O (centres unmarked) | -77 |
| CC(C)(C)c1ccc(C(=O)N2CCNC(=O)C2CC(=O)Nc2ccc(F)cc2)cc1 (centres unmarked) | 13.9 |
| O=C1CN(C(=O)c2c(F)cccc2F)C(c2ccc(F)cc2)c2cc(Br)ccc2N1 (centres unmarked) | -35.8 |
| CN1CCCN(C(=O)c2ccc(Cl)s2)CC1 | -93.3 |
| O=C(CC1C(=O)NCCN1C(=O)c1ccc([N+](=O)[O-])cc1)Nc1ccc(F)cc1 (centres unmarked) | -21.8 |
| [Br-].c1ccc(-c2cn(-c3ccccc3)c3[n+]2CCCS3)cc1 | -3.51 |
| CCCCc1nnc(NC(=O)CSCc2cc(=O)n3cc(C)sc3n2)s1 | 5.31 |
| COc1cc(Cl)c(C)cc1NC(C)C(=O)Nc1cc(C(F)(F)F)ccc1N1CCOCC1 (centres unmarked) | -2.59 |
| Cc1ccc(S(=O)(=O)N(C)C)cc1NC(=O)CSc1nnnn1-c1ccc(O)cc1 | -20.9 |
| COc1cc(NC(=O)CSc2nc(=O)n(CCCN3CCOCC3)c3c2CCC3)cc(OC)c1 | -34.9 |
| C=CCOc1nc2c(c(=O)n(Cc3ccc(Cl)cc3)c(=O)n2C)n1C | -2.66 |
| Cc1ccc(-n2c(C)nc3ccsc3c2=O)cc1 | 1.42 |
| CC(C)CCN(Cc1ccco1)S(=O)(=O)c1csc(C(N)=O)c1 | -14.9 |
| COc1ccc(C)cc1NC(=O)COC(=O)C1CCN(C(=O)c2ccc(Cl)cc2)CC1 | -79.1 |

| Structure (SMILES) | hERG current change (%, negative = inhibition) at 10uM [%] |
| --- | --- |
| COc1ccc(-c2[nH]ncc2CN(C)Cc2cccnc2)c(F)c1 | -1.66 |
| OC1(c2ccc(Cl)cc2)CCN(Cc2cn[nH]c2-c2ccccc2)CC1 | -77.7 |
| COc1cc(CNc2ncc(-c3ccc(Cl)cc3)n2C)cc(OC)c1OC.O=C(O)C(=O)O | -66.9 |
| O=[N+]([O-])c1ccc(/C=C/c2ccc3ccccc3n2)cc1 | 5.95 |
| CN1CC(C(=O)c2ccc(Cl)cc2)C(c2ccccc2F)C1 (centres unmarked) | -46.5 |
| O=C(CN1C(=O)S/C(=C\c2ccc(C(=O)O)cc2)C1=O)Nc1ccccc1 | 19 |
| CN1c2ccccc2-c2nc3ccccc3n2C1c1ccco1 (centres unmarked) | -15.3 |
| CCN(CC)Cc1c(C(=O)N/N=C/c2cccnc2)nnn1-c1nonc1N | -10.9 |
| O=C(O)CSc1ncnc2c1sc1nc(-c3ccccc3)c3c(c12)CCC3 | 10.3 |
| CC(Nc1ncnc2sccc12)c1ccccc1 (centres unmarked) | -29.8 |
| Cc1noc(C)c1C(=O)NCc1ccco1 | 0.0994 |
| Cc1ccc(NS(=O)(=O)c2c(C)[nH]c(=O)[nH]c2=O)c(C)c1 | 24.3 |
| Cc1cc(C)cc(OCc2ccc(C(=O)NC3CCOC3=O)o2)c1 (centres unmarked) | 15.9 |
| CCOC(=O)N1CCN(S(=O)(=O)c2ccc(C)cc2)C1c1ccc(OC)cc1 (centres unmarked) | -11.9 |
| O=C(CSc1nnc2c(Cl)cc(C(F)(F)F)cn12)N(Cc1ccccc1)Cc1ccccc1 | -28.6 |
| Cn1nc([N+](=O)[O-])nc1Oc1ccccc1C(=O)N1CCOCC1 | 17.4 |
| CCC(=O)N1CCN(c2ccc(Cl)cc2NC(=O)c2ccc([N+](=O)[O-])o2)CC1 | -21 |
| Cc1ccc(S(C)(=O)=O)cc1C(=O)Nc1cccc(S(=O)(=O)N2CCCCCC2)c1 | -65.2 |
| CN1CCN(c2ccccc2NC(=O)c2c(F)cccc2F)CC1 | -19.9 |
| O=C(c1ccc2nc[nH]c2c1)N1CCN(c2cccc(C(F)(F)F)c2)CC1 | -11.4 |
| COc1ccc(/C=N/NC(=O)CSc2ccccn2)cc1OC | 2.42 |
| O=C(NCC1(c2ccccc2)CCOCC1)c1cccs1 | 13.9 |
| CCCCC(=O)NC(=S)Nc1ccc(NC(=O)C(C)C)c(OC)c1 | 21.2 |
| COc1ccc(C(=O)N2CCCN(C)CC2)c(OC)c1 | -5.24 |
| O=C(NC(=S)NNC(=O)c1ccccc1O)c1cccc([N+](=O)[O-])c1 | 26.2 |
| Cn1c(=O)c2c(nc(SCc3cccnc3)n2Cc2ccc(F)cc2)n(C)c1=O | -30.7 |
